Rows were chosen to be rich in hits. Some 21% of all compounds tested hit in one or more screens of this group.
ELG1 repair inh – blocks ELG1-dependent DNA repair in HEK293T cells; 330,000 compounds, 2.3% hits; Potency, µM (titrated, usually from 46.1 µM), for the others: at the highest dose activity change, negative = inhibition, actives largely listed as inhibitors; HEK293T ELG1-luciferase reporter, luminescence, 16 h; DNA damage induced by 5-fluorouridine; further: potency means the concentration at half of the fitted maximal effect; nearly all actives have a fitted effect of over 55% in size
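Reporter activity after DNA damage by 5-fluorouridine is monitored. Compound-treated cells incubate 16 hr at 37 °C, then ONE-Glo is added for 30 min before luminescence reading.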
RORgamma inh – ROR gamma (mouse) transcription inhibition; Potency, µM (titrated, usually from 53.6 µM), for inactives: top-dose activity change, negative = inhibition, usual class: inhibitors; Drosophila S2 Gal4-RORgamma UAS-luciferase reporter, 20 h; AID 2551; P51450; 310,000 compounds, 5.4% hits; further: potency means the concentration at half of the fitted maximal effect; nearly all actives have a fitted effect of over 60% in size
Target sequence (P51450 whole entry, looked up, the tested form may be a part): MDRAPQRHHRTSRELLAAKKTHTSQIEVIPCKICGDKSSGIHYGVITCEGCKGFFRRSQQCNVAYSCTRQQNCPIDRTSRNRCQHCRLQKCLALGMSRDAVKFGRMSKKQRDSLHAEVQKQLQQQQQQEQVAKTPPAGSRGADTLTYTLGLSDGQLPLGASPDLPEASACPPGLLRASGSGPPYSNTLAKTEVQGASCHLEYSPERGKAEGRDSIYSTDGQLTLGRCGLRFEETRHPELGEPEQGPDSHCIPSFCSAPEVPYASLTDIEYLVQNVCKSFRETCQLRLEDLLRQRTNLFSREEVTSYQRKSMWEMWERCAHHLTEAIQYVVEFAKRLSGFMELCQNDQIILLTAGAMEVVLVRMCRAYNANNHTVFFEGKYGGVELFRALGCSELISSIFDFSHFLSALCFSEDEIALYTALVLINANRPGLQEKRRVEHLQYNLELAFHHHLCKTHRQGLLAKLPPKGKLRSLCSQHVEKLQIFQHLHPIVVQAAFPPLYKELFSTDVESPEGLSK
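Read-out: Photinus luciferase luminescence; inhibitors lower reporter signal. Insect Schneider cells with Gal4-ROR gamma fusion under metallothionein promoter, UAS reporter; 700 uM final copper sulfate induction, 20 hr, ambient temperature.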
IL1B secr inh – blocks inflammasome-driven IL-1 beta release | THP-1 LPS/ATP IL-1B secretion, AlphaLISA, 16 h; hits give low values | activity change, % at 57.5 µM | 360,000 compounds, 4.7% hits; in the data active means activity change below about -50%; inconclusive means mostly about -30% to -49%
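THP-1 cells pretreated 1 hr with compounds (up to 57.5 uM final), then stimulated with LPS (250 ng/mL final) plus ATP (1.25 mM final); secreted IL-1B measured by AlphaLISA after 16 hr, decreased signal indicating inhibition.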
DT40 TDP1 CPT – growth inhibition of DT40 Tdp1-/-;hTDP1 cells with camptothecin (screen for TDP1 inhibitors); 420,000 compounds, 12% hits; Potency, µM (doses to about 46.2 µM), for the others: at the top dose activity change, negative = growth inhibition, hits mostly inhibitors; AID 686979; chicken DT40 Tdp1-/-;hTDP1 cells + 20 nM CPT, ATP luminescence, 48 h; further: potency means the concentration at half of the fitted maximal effect; nearly all actives have a fitted effect of over 55% in size
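Chicken DT40 Tdp1-/- cells complemented with human TDP1, 400 cells/well, exposed to compounds plus 20 nM camptothecin for at least 48 h at 37 C; viability read as ATP content by CellTiter-Glo luminescence.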
DT40 TDP1 no CPT – qHTS for Inhibitors of human tyrosyl-DNA phosphodiesterase 1 (TDP1): qHTS in cells in absence of CPT; DT40 Tdp1-/- hTDP1 cells, no CPT, ATP luminescence, 48 h; Potency, µM (titrated, usually from 46.2 µM), for the others: at the highest dose activity change, negative = growth inhibition, most hits filed as inhibitors; 420,000 compounds, 15% hits; further: potency means the concentration at half of the fitted maximal effect; nearly all actives have a fitted effect of over 55% in size
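DT40 Tdp1-/-;hTDP1 cells, no CPT (DMSO vehicle only), 400 cells/well; compounds pin-transferred; ≥48 hr, 37 °C; CellTiter-Glo 30 min RT dark, luminescence read.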
VP16 counter – Gal4-VP16 reporter inhibition counter-screen | AID 2546 | 310,000 compounds, 3.5% hits | Drosophila S2 Gal4-VP16 UAS-luciferase, luminescence, 20 h | Potency, µM (doses to about 53.6 µM), inactives show at the highest dose activity, negative = inhibition, hits mostly inhibitors;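 further: Gal4-VP16 expression switched on by copper sulfate through the metallothionein promoter; potency means the concentration at half of the fitted maximal effect; nearly all actives have a fitted effect of over 50% in size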
An asterisk follows results filed as active; [ ] = remark or other dose. Unless noted, the call rests on the fitted dose curve; in most records, active means well fitted curve in the direction sought with a large enough effect; inconclusive means small, poorly fitted or top-dose-only effect, or another doubt; inactive means no such curve, though single readings can be large; an effect the other way counts as inactive or inconclusive. On the % scale 0 is the no-effect control and ±100 the full control effect.

Results for Cc1ccc(N2C(=O)CCSC23C(=O)N(Cc2ccccc2)c2ccccc23)cc1 (stereo not drawn) ?
DT40 TDP1 CPT: inconclusive; DT40 TDP1 no CPT: 16.4µM*

Results for O=C(Nc1ccccc1F)c1cc(S(=O)(=O)N2CCOCC2)ccc1N1CCOCC1 ?
ELG1 repair inh: -7.8%; IL1B secr inh: -13.5; DT40 TDP1 CPT: -7.7%; DT40 TDP1 no CPT: -20.4%

What do the screens show for `O=C(NCc1ccc(Cl)cc1)c1ccc2oc(=O)n(Cc3ccccc3)c2c1`?
DT40 TDP1 CPT: 20.6µM*; DT40 TDP1 no CPT: inconclusive

Results for O=C(OCc1ccccc1)N1CCC2CC1c1ccc(N3CCN(Cc4ccc5c(c4)OCO5)CC3)cc12 (stereo not drawn) ?
IL1B secr inh: -13.2; DT40 TDP1 CPT: inconclusive; DT40 TDP1 no CPT: inconclusive

How did O=[N+]([O-])c1nn(-c2ccc(Cl)cc2)n(O)c1=NCc1cccnc1 do in these assays?
ELG1 repair inh: inconclusive; RORgamma inh: 40.4%[10 µM]; IL1B secr inh: 8.3; DT40 TDP1 CPT: 8.2µM*; DT40 TDP1 no CPT: 10.3µM*; VP16 counter: -25.6%

What do the screens show for `O=C(Nc1nnc(S(=O)(=O)N2CCc3ccccc32)s1)c1cccc(Cl)c1`?
DT40 TDP1 CPT: 20.6µM*; DT40 TDP1 no CPT: 20.6µM*

Results for CC(C)(CCC(=S)N1CCOCC1)c1ccccc1 ?
IL1B secr inh: 15.5; DT40 TDP1 CPT: -20.9%; DT40 TDP1 no CPT: -28.8%

How did COc1ccc(N(Cc2cc3ccccc3[nH]c2=O)S(=O)(=O)c2ccccc2)cc1 do in these assays?
ELG1 repair inh: inconclusive; RORgamma inh: 27.5%; IL1B secr inh: 0.0; DT40 TDP1 CPT: inconclusive; DT40 TDP1 no CPT: 18.4µM*; VP16 counter: 0.5%

Results for COc1ccc(CCNC(=O)Cn2c(=O)cnc3ccccc32)cc1 ?
ELG1 repair inh: 15.2%; RORgamma inh: -6.1%; IL1B secr inh: 67.0; DT40 TDP1 CPT: inconclusive; DT40 TDP1 no CPT: 23.1µM*; VP16 counter: -1.5%

Results for COC(=O)N[C@H](C[N+](=O)[O-])c1cccc(C)c1 ?
RORgamma inh: -12.1%; VP16 counter: 4.9%

What do the screens show for `COc1ccccc1CNc1nc(Nc2ccccc2-n2cccn2)c2sccc2n1`?
IL1B secr inh: -14.8; DT40 TDP1 CPT: 14.6µM*; DT40 TDP1 no CPT: 16.4µM*

How did COc1ccc2c(ccc[n+]2CC(=O)c2ccc(C)cc2)c1 do in these assays?
ELG1 repair inh: -6.7%; RORgamma inh: 13.5%; IL1B secr inh: -7.5; DT40 TDP1 CPT: inconclusive; DT40 TDP1 no CPT: 14.6µM*; VP16 counter: 2.1%

How did O=C(CSc1nc(-c2ccccc2)c(-c2ccccc2)[nH]1)NCCN1C(=O)CSC1=O do in these assays?
ELG1 repair inh: -3.1%; RORgamma inh: -20.1%; IL1B secr inh: 4.0; DT40 TDP1 CPT: 13µM*; DT40 TDP1 no CPT: 14.6µM*; VP16 counter: -1.4%

Results for CCCCCCN1C[C@H](n2cc(COC(=O)c3ccccc3)nn2)[C@@H](O)C[C@@H]1c1ccccc1 ?
IL1B secr inh: 23.6; DT40 TDP1 CPT: inconclusive; DT40 TDP1 no CPT: 23.1µM*

What do the screens show for `Cc1nn2c(COc3ccc(NC(=O)c4ccccc4Cl)cc3)nnc2c2ccccc12`?
ELG1 repair inh: inconclusive; RORgamma inh: 39.4%; IL1B secr inh: inconclusive; DT40 TDP1 CPT: 18.4µM*; DT40 TDP1 no CPT: 23.1µM*; VP16 counter: -7.9%

What do the screens show for `COc1cccc(CNC(=O)C2CCN(C(=O)N3CCOc4ccc(Cl)cc43)CC2)c1OC`?
DT40 TDP1 CPT: inconclusive; DT40 TDP1 no CPT: 20.6µM*

How did CC(C)OC(=O)c1ccc(NC(=O)CSc2nc(-c3cccs3)cc(C(F)(F)F)n2)cc1 do in these assays?
DT40 TDP1 CPT: 16.4µM*; DT40 TDP1 no CPT: 29.1µM*

What do the screens show for `CCN(C(=O)CSc1nc2ccccc2c(=O)n1-c1cccc(C)c1)C1CCS(=O)(=O)C1` (stereo not drawn)?
ELG1 repair inh: 5.3%; RORgamma inh: -0.7%; IL1B secr inh: -23.3; DT40 TDP1 CPT: 16.4µM*; DT40 TDP1 no CPT: inconclusive; VP16 counter: 2.2%

How did CC1=CC(C)(C)N(C(=O)CN2C(=O)CCC2=O)c2ccccc21 do in these assays?
ELG1 repair inh: 3.7%; RORgamma inh: 13.7%; IL1B secr inh: -2.3; DT40 TDP1 CPT: -7.3%; DT40 TDP1 no CPT: -3.2%; VP16 counter: 4.0%

Results for CCOC(=O)[C@]1(C(NC(=O)OC)c2cccc(C)c2)CCCC1=O (stereo partly drawn) ?
RORgamma inh: -0.3%[10 µM]; VP16 counter: 1.8%[10 µM]

How did CCOc1ccccc1C=NNC(=O)C(=O)NN=Cc1ccccc1OCC do in these assays?
IL1B secr inh: 25.0; DT40 TDP1 CPT: -25.1%; DT40 TDP1 no CPT: -18.4%

How did COc1ccc(OC)c(CNCc2c(C(=O)O)n(Cc3cccc(F)c3)c3cc(OC)ccc23)c1 do in these assays?
DT40 TDP1 CPT: inconclusive; DT40 TDP1 no CPT: 20.6µM*

Results for CCOC(=O)Nc1ccc2c(CNC(C)c3ccccc3OC)cc(=O)oc2c1 (stereo not drawn) ?
ELG1 repair inh: 2.8%; RORgamma inh: -9.0%; IL1B secr inh: -6.8; DT40 TDP1 CPT: inconclusive; DT40 TDP1 no CPT: 23.1µM*; VP16 counter: -13.6%

Results for COc1ccc(CC(=O)NC2CC(=O)N(c3cccc(F)c3)C2)cc1OC (stereo not drawn) ?
DT40 TDP1 CPT: 6.5%; DT40 TDP1 no CPT: -0.2%

Results for CCCS(=O)(=O)Nc1cccc(-c2cn3ccc(C)cc3n2)c1 ?
DT40 TDP1 CPT: 23.1µM*; DT40 TDP1 no CPT: 16.4µM*

Results for O=C1/C(=C\c2ccco2)SC(=S)N1c1ccc(O)cc1 ?
ELG1 repair inh: 16.7%; RORgamma inh: -31.3%; IL1B secr inh: -19.4; DT40 TDP1 CPT: 5.3%; DT40 TDP1 no CPT: -14.4%; VP16 counter: 1.2%

How did COc1ccccc1CNC(=O)CSc1cc(C)[nH]c(=O)n1 do in these assays?
DT40 TDP1 CPT: -1.9%; DT40 TDP1 no CPT: 9.9%

Source: PubChem BioAssay
